Hits are enriched below; roughly 16% of the tested compounds scored in any of these assays.
DT40 TDP1 CPT – qHTS for Inhibitors of human tyrosyl-DNA phosphodiesterase 1 (TDP1): qHTS in cells in presence of CPT; actives 12% (n = 420,000); Potency, µM (top dose mostly 46.2 µM), inactives show at the highest dose activity change, negative = growth inhibition, actives largely listed as inhibitors; chicken DT40 Tdp1-/-;hTDP1 cells + 20 nM CPT, ATP luminescence, 48 h; also: potency is read from the fitted curve at half-maximal effect; % is scaled to controls: 0 for no effect and ±100 for the full control effect; nearly all actives have a fitted effect of over 55% in size
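Chicken DT40 Tdp1-/- cells stably complemented with human TDP1 were seeded at 400 cells/well in medium containing 20 nM camptothecin, exposed to pin-transferred compounds, and grown at 37 °C for at least 48 hr. Viability was read as ATP luminescence.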
uPA surface inh – qHTS for Inhibitors of Cell Surface uPA Generation; actives 0.31% (n = 330,000); Potency, µM (highest dose often 38.3 µM), inactives show at the top dose activity change, negative = inhibition, hits mostly inhibitors; cell surface uPA generation assay, qHTS; active = well fitted inhibition curve with a large enough effect; inconclusive = small, poorly fitted or top-dose-only effect; inactive = no such curve, though single readings can be large or run the other way; tested in mouse RAW 264.7 cells; also: potency is read from the fitted curve at half-maximal effect; % is scaled to controls: 0 for no effect and ±100 for the full control effect; nearly all actives have a fitted effect of over 55% in size
TDP1 cell noCPT – qHTS for Inhibitors of human tyrosyl-DNA phosphodiesterase 1 (TDP1): qHTS in cells in absence of CPT; actives 15% (n = 420,000); DT40 Tdp1-/- hTDP1 cells, no CPT, ATP luminescence, 48 h; Potency, µM (doses to about 46.2 µM), inactives show at the highest dose activity change, negative = growth inhibition, usual class: inhibitors; also: potency is read from the fitted curve at half-maximal effect; % is scaled to controls: 0 for no effect and ±100 for the full control effect; nearly all actives have a fitted effect of over 55% in size
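Camptothecin absent (DMSO only). Human TDP1-complemented DT40 knockout cells, 400 cells/well, 37 °C for minimum 48 hr; ATP measured via CellTiter-Glo, 30 min dark incubation, luminescence.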
miR-21 reporter – qHTS Assay for Modulators of miRNAs and/orActivators of miR-21; HeLa miR-21 FLuc reporter, luciferase, 48 h; Potency, µM (doses to about 38.3 µM), for the others: at the highest dose activity change, positive = activation, usual class: activators; 340,000 tested, under 10 active; AID 2288, 2010;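 also: % of control where 0% means no effect; miR-21 action dims this reporter so a rising signal means less miR-21 action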
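Luminescence from a firefly luciferase reporter carrying a miR-21 binding site downstream, stably expressed under a CMV promoter in HeLa cells that make miR-21 endogenously, reports miRNA modulation after 48 h compound exposure up to approximately 40uM final.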
TDP1 block – qHTS Assay for Inhibitors of Tyrosyl-DNA Phosphodiesterase (TDP1); recombinant TDP1, AlphaScreen DNA substrate cleavage; Potency, µM (doses to about 130 µM), without a hit: at the top dose activity change, negative = inhibition, actives largely listed as inhibitors; actives 0.28% (n = 350,000); also: potency is read from the fitted curve at half-maximal effect; % is scaled to controls: 0 for no effect and ±100 for the full control effect; nearly all actives have a fitted effect of over 40% in size
Target sequence (Q9NUW8 whole entry, looked up): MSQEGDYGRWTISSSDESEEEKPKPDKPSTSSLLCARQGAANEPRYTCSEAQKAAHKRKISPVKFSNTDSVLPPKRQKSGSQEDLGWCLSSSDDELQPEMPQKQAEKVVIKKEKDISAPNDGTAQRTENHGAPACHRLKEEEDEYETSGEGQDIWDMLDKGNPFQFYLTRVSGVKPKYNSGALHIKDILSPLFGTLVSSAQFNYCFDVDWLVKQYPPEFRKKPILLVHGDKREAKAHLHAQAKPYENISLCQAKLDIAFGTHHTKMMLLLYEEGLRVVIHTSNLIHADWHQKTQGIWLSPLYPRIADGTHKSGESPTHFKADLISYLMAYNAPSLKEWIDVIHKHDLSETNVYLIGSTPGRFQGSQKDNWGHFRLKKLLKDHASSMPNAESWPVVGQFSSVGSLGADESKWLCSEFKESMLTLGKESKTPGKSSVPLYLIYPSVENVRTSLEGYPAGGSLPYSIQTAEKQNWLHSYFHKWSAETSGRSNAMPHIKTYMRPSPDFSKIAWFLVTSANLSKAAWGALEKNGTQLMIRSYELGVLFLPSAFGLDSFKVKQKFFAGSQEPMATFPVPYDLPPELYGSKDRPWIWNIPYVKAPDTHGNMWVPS
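Enzyme-compound mixtures sat 15 min at room temperature, followed by a 5 min reaction with 15 nM final substrate and 10 min with AlphaScreen beads. Recombinant human Tdp1 was used at 1 nM final.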
The depositor's hits bear a star; ? = inconclusive; . = no result given. Unless noted, calls follow the shape of the dose curve; as a rule, active = well fitted curve in the direction sought with a large enough effect; inconclusive = small, poorly fitted or top-dose-only effect, or another doubt; inactive = no such curve, though single readings can be large; an effect the other way counts as inactive or inconclusive.

SMILES	DT40 TDP1 CPT	uPA surface inh	TDP1 cell noCPT	miR-21 reporter	TDP1 block
COc1ccc(C(c2nnnn2C2CCCCC2)N2CCN(C)CC2)c(OC)c1 (configuration not stated)	-20.1%	-1.6%	-20.4%	-6.4%	8.3%
Cc1ccc(C(=O)OCCc2c(C)[nH]n(-c3ccccc3)c2=O)cc1	-21.2%	-0.5%	-19.8%	-6.4%	-2.9%
COc1ccc(C(=O)NCC2(c3ccccc3)CCOCC2)cc1	-8.9%	0.5%	-15.8%	-23.6%	.
CSc1nc(SC(C)C(=O)O)c2c3c(sc2n1)COC(C)(C)C3 (configuration not stated)	-21.4%	-1.0%	-2.5%	2.4%	2.8%
CN(Cc1ccc(Cl)s1)C(=O)CCl	3.26µM*	-5.9%	1.84µM*	?	2.9%
COc1ccc2c(c1)CC(C(=O)NCCN1CCN(c3cccc(Cl)c3)CC1)CO2 (configuration not stated)	16.4µM*	.	14.6µM*	4.7%	5.3%
O=C(O)c1ccccc1C(=O)N1CCN(S(=O)(=O)c2cccc(C(F)(F)F)c2)CC1	12.9%	1.9%	-3.8%	.	1.4%
COc1ccc(N2C3=C(CC4=C2CCCC4=O)C(=O)CCC3)cc1	?	6.9%	?	-4.6%	7.7%
Cc1ccc(-c2nc(CSc3nc4ccccc4c(=O)n3CCO)cs2)cc1	?	-1.6%	16.4µM*	-2.4%	5.6%
CC(=O)Nc1cc(-c2ccc(F)cc2)cn2c(-c3ccc(F)cc3)cnc12	16.4µM*	.	18.4µM*	.	.
Brc1ccc2c(c1)OCCOCCOCCOCCOCCOCCO2	?	-5.6%	?	-1.1%	-2.7%
COc1ccccc1NS(=O)(=O)c1cccc(NC(=O)C2CC2)c1	?	9.2%	-11.0%	.	1.3%
CC(C)(C)C1CCc2nc(NC(=O)Cc3cn4ccsc4n3)sc2C1 (configuration not stated)	11.2%	5.0%	?	-55.1%	9.3%
COc1cc2c(cc1OC)CN(C(=O)c1ccc(OC)c([N+](=O)[O-])c1)CC2	-17.2%	8.2%	?	-8.3%	1.2%
CCCN1C(=O)C(Cc2nc3ccccc3c(=O)n2CC)c2cc(Br)ccc21 (configuration not stated)	1.16µM*	.	1.16µM*	?	9.3%
COCCN(Cc1cn(C)nc1-c1ccccc1F)C(C)C	-6.0%	10.3%	-29.1%	0.7%	0.0%
Cc1ccc(Cl)cc1N1CCN(Cc2nc3c(c(=O)[nH]c(=O)n3C)n2Cc2ccccc2F)CC1	?	-29.7%	23.1µM*	-1.3%	7.2%
CN1N=C(C(=O)N2CCN(c3ccc([N+](=O)[O-])cc3)CC2)CCC1=O	3.9%	-3.3%	-7.3%	7.1%	5.6%
CC(=O)Nc1ccc(N2C(=O)CSC2c2ccccc2[N+](=O)[O-])cc1 (configuration not stated)	-25.1%	3.9%	-2.2%	-0.7%	0.0%
O=C(NCC(=O)N1CCN(C/C=C/c2ccccc2)CC1)c1ccc(Br)cc1	16.4µM*	2.7%	8.2µM*	.	2.3%
COc1ccc2c(c1)[nH]c1c(=O)n(CCC3=CCCCC3)cnc12	?	-4.8%	23.1µM*	-1.3%	4.7%
COc1ccc(CNC(=O)OC2CC3CC2[C@H]2CCCCN2C3=O)cc1 (some centres not stated)	8.8%	.	-9.0%	.	.
COc1ccc(N(CC(=O)NCCc2ccccc2)S(=O)(=O)c2ccccc2)c(OC)c1	20.6µM*	.	20.6µM*	9.2%	7.1%
CCN(CC)c1ccc2cc(-c3nc(-c4ccc(OC)cc4)cs3)c(=O)oc2c1	?	5.9%	14.6µM*	-15.4%	.
